Here are results for 40 molecules from PubChem BioAssay (NCATS).

The structures appear in SMILES notation. Results filed as inconclusive are left out. Where a call stands in place of a potency, no number is given. Values without a mark were called inactive. Activity calls are given as the source filed them. Calls come from the whole dose curve; as a rule, active = well fitted activation curve with a large enough effect; inconclusive = small, poorly fitted or top-dose-only effect; inactive = no such curve, though single readings can be large or run the other way.

Sequence of Rap guanine nucleotide exchange factor 4 (Homo sapiens) (Q8WZA2 whole entry, looked up): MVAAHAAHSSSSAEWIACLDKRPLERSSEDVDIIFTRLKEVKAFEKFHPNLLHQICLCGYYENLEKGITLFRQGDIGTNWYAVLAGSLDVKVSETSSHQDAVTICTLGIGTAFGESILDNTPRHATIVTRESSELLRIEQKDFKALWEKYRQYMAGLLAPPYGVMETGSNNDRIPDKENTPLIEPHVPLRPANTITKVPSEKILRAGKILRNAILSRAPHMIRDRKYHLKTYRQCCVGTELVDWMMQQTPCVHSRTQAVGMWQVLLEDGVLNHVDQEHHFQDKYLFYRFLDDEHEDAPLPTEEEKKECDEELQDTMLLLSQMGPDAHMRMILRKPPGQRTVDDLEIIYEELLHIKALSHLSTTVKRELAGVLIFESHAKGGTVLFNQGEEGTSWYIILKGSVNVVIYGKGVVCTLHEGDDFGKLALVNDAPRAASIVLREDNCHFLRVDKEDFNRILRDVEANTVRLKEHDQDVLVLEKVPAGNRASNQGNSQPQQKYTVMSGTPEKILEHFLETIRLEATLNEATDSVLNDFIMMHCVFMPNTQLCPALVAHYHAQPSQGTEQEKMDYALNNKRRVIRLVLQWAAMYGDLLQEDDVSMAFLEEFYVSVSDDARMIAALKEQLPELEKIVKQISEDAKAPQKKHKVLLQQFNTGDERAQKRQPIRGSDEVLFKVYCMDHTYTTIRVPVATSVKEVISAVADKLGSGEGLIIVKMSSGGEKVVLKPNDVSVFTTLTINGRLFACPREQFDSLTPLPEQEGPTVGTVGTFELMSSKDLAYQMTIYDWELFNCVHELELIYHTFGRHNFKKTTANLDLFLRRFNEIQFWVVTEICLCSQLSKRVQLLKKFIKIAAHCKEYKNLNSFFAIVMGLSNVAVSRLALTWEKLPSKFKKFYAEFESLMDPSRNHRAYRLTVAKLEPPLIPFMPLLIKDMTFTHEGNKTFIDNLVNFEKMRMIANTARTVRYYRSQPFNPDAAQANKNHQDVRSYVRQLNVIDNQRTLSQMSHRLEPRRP

The assay has as its target Rap guanine nucleotide exchange factor 4 (Homo sapiens) (UniProt Q8WZA2). Description: Confirmatory qHTS for agonist of cAMP-regulated guanine nucleotide exchange factor 4 (EPAC2) (AID 1645884).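 Note: nucleotide exchange releases bodipy-GDP from Rap1 and this lowers its fluorescence; nearly all actives have a fitted effect of over 65% in size.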 The settings on record: EPAC2 GEF activity, Rap1B-BODIPY-GDP fluorescence; series mostly up to 154 µM. On the technique in general: In qHTS, concentration-response curves come from the screen itself.
As for `Fc1ccc2cnc(-c3ccccc3)c(-c3ccc(C(F)(F)F)cc3)c2c1`, the Potency entry is “inactive”.
Consider `COC(=O)c1cn(C(=O)c2ccccc2Cl)c2ccccc12`, for which the activation is 7.27% [at 17.1 µM, percent relative to cAMP agonist control].
Turning to `NS(=O)(=O)c1ccc(N/N=C/c2ccc(C(=O)O)cc2)c([N+](=O)[O-])c1`, the Potency entry is “inactive”.
Turning to `O=C(O)CSc1nnc(COc2cccc3ccccc23)n1Cc1ccccc1`, the Potency entry was “inactive”.
Take `CCOc1cc(/C=N/O)cc(Br)c1OCc1ccc(Cl)cc1`: the Potency result is “inactive”.
For the molecule `COc1ccc(-c2nc(CCNS(=O)(=O)c3ccc4c(c3)OCCO4)cs2)cc1`, the Potency entry was “inactive”.
Regarding `Cn1c2ccccc2c2cc(/C=N/NC(=O)c3cc(O)cc(O)c3)ccc21`, the Potency result is “inactive”.
The same measure, in the same setting: the result for `CC(C)CNC(=O)C1(C)CCCCCN1Cc1ccccc1-c1ccccc1` (stereo not given) reads “inactive”.
`Cc1cc(C)c2c(CN3CCC(C)CC3)cc(=O)oc2c1`: the activation is -1.95% [at 17.1 µM, percent relative to cAMP agonist control].
Regarding `O=C(N/N=C/c1ccoc1)c1cc(O)cc(O)c1`, the Potency result was “inactive”.
`C=C1SC(Nc2c(C)cccc2C)=NC12CCCCC2`: the Potency entry is “inactive”.
`COc1cnc(N(C)C)nc1Sc1cccc(Cl)c1`: the activation was 2.02% [at 17.1 µM, percent relative to cAMP agonist control].
`CCOc1cnc(-c2c(-c3ccccc3Cl)noc2C)o1`: the Potency result is “inactive”.
Regarding `O=C1[C@H](Cc2ccccc2)NCC=CC[C@@H](c2ccc(Cl)cc2)N1Cc1ccc(Cl)cc1`, the Potency entry is “inactive”.
`CC(=O)C1=C(O)C2(C)c3c(O)c(C)c(O)c(C(C)=O)c3OC2CC1=O` (stereo not given): the activation was -4.59% [at 17.1 µM, percent relative to cAMP agonist control].
As for `Cc1cc2c(N)cccc2nn1`, the Potency entry was “inactive”.
For the molecule `C[C@H](CO)N1C[C@H](C)[C@@H](CN(C)C)Oc2c(NS(=O)(=O)c3ccccc3)cccc2C1=O`, the Potency entry is “inactive”.
Turning to `O=S(=O)(Nc1nccs1)c1ccc(Nc2nnc(-c3ccccc3)c3ccccc23)cc1`, the activation is 2.79% [at 17.1 µM, percent relative to cAMP agonist control].
In the case of `O=C(O)c1cc(NN=C2c3ccccc3-c3ccccc32)ccc1Cl`, the Potency entry is “inactive”.
On to `COc1cc(/C=C2\SC(=S)N(NC(=O)c3ccc(O)c(OC)c3)C2=O)ccc1O`, for which the Potency entry is “inactive”.
In the case of `CC(C)=CCC[C@H](C)C[C@@H]1Cc2[nH][nH]c(=O)c2[C@H](c2ccc(F)cc2)O1`, the Potency result is “inactive”.
For `O=C(CSc1n[nH]c(=O)[nH]c1=O)Nc1ccc2c(c1)C(=O)c1ccccc1C2=O`, the Potency entry is “inactive”.
Still for that read-out and setting: to `Cc1ccc(C(=O)NNC(=O)c2ccccc2O)cc1S(=O)(=O)N1CCCCC1` belongs “inactive”; to `CCCCN(CCCC)Cc1cc(=O)oc2cc(OC)ccc12`, “inactive”.
In the case of `CC(C)OP(=O)(OC(C)C)C1(NS(=O)(=O)c2ccc(Cl)cc2)C=C(Cl)C(=O)C(Cl)=C1`, the activation is -0.932% [at 17.1 µM, percent relative to cAMP agonist control].
With `Cc1ccc(N2CC(c3nc4ccccc4[nH]3)CC2=O)c(C)c1` (stereo not given), the Potency result was “inactive”.
Turning to `CCCCN(CCCC)C1=Nc2ccccc2N/C1=C(/C#N)C(=O)OCC`, the Potency result is “inactive”.
Regarding `O=C(O)c1ccc(COc2ccc3ccccc3c2/C=C2/NC(=O)N(Cc3ccc(F)cc3)C2=O)cc1`, the Potency result was “inactive”.
`Cc1ccc(Nc2c([N+](=O)[O-])c(=O)oc3ccccc23)cc1C`: the Potency result was “inactive”.
In the case of `O=C1C(=Cc2cn(-c3ccccc3)nc2-c2ccc(OCc3ccc(Cl)cc3)cc2)SC(=S)N1CCS(=O)(=O)O`, the Potency entry was “inactive”.
For the molecule `C[C@@H]1CCCCCCCCC(=O)OCCN1C(=O)OC(C)(C)C`, the Potency entry was “inactive”.
Consider `Cc1cccc(OC(=O)Nc2ccc(C(=O)O)c(O)c2)c1`, for which the activation is -3.1% [at 17.1 µM, percent relative to cAMP agonist control].
In the case of `Cc1ccc2oc(=O)c3cnn(CC(=O)NC4CCC(C)CC4)c3c2c1` (stereo not given), the Potency result is “inactive”.
As for `CCN(CC)S(=O)(=O)c1ccc2[nH]c(=O)cc(C(=O)Nc3ccc(C)c(S(=O)(=O)N(CC)CC)c3)c2c1`, the Potency entry is “inactive”.
For `O=C(COc1ccc(Cl)cc1Cl)c1ccc[nH]1`, the activation is -1.61% [at 17.1 µM, percent relative to cAMP agonist control].
`CCOC(=O)C1=C(C)NC(C)=C(C(=O)OCC)C1C(=O)OCC(=O)NCc1ccc(F)cc1`: the Potency result is “inactive”.
Same read-out and setting: to `CCc1c(C2(O)CCCCC2)[nH]c2c(C(=O)OC)cc(Cl)cc12` belongs “inactive”.
Take `COc1ccc(/C=C/C(=O)c2ccccc2)c(OC)c1`: the activation was 0.603% [at 17.1 µM, percent relative to cAMP agonist control].
Take `COC1=C/C(=C/c2c(N)n3nc(-c4ccc(C)cc4)sc3nc2=O)C=CC1=O`: the Potency entry was “inactive”.
On the same count and under the same terms, the result for `Cc1ccc2c(CC(=O)OCc3cc(=O)n4c(n3)sc3ccccc34)coc2c1` reads “inactive”.
